PAFAH1B3 FP inh: PAFAH1B3 (human) inhibition | Q15102 | recombinant PAFAH1B3, FP-rhodamine probe, fluorescence polarization | inhibition, % at 3.39 µM | 340,000 compounds, 0.28% hits | AID 492972;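 active = inhibition above the screen-wide average of all tested compounds plus 3 SD, cut at about 25% in these data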;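 note: 0% = enzyme with DMSO only and 100% = wells lacking PAFAH1B3 protein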
EBNA-1 inhibitor: blocks EBNA-1 binding to DNA. EBNA-1 DNA binding, fluorescence polarization. inhibition, % at 14.8 µM. 300,000 compounds, 0.34% hits; in the data active = inhibition above about 28%
ZTA counter: counter-screen for EBNA-1 inhibitors: inhibitors of Epstein-Barr virus ZTA; inhibition, % at 11 µM; ZTA-DNA binding, fluorescence polarization; 320,000 compounds, 0.15% hits; AID 2234; P03206; in the data active = inhibition above about 33%
Target sequence (P03206 whole entry, looked up): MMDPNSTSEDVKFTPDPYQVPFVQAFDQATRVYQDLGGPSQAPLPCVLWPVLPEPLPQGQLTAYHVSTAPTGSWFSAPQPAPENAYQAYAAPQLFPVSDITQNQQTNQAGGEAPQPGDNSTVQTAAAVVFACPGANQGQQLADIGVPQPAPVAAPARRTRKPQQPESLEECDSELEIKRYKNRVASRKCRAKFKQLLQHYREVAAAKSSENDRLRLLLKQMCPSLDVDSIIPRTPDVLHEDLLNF
PAFAH2 FP inh: PAFAH2 (human) inhibition; Q99487; recombinant PAFAH2, FP-rhodamine activity probe, fluorescence polarization; inhibition, % at 3.39 µM; 340,000 compounds, 0.99% hits;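 active = inhibition above the mean over all tested compounds plus 3 SD, cut at about 30% in these data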;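 note: inhibitors block probe labeling of enzyme so polarization drops; 0% = enzyme with DMSO and 100% = wells lacking PAFAH2 protein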
PAFAH1B2 FP inh: blocks human PAF acetylhydrolase 1b catalytic subunit 2; recombinant PAFAH1B2, FP-rhodamine activity probe, fluorescence polarization; inhibition, % at 3.39 µM; AID 492953; 340,000 compounds, 1.2% hits; P68402;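 active = inhibition above the mean of all tested compounds plus 3 SD, cut at about 24% in these data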;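 note: 0% = enzyme with DMSO and 100% = wells lacking PAFAH1B2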
Target sequence (P68402 whole entry, looked up): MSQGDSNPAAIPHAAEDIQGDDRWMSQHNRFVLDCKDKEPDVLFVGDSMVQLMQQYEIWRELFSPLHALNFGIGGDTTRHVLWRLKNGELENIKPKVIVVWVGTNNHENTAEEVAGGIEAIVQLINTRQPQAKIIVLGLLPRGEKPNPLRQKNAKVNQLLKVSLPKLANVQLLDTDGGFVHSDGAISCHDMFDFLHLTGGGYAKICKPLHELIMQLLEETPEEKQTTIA
rCAG binder: molecules binding r(CAG) RNA repeats. r(CAG) RNA repeat, TO-PRO-1 dye displacement fluorescence. inhibition, % at 3 µM. 370,000 compounds, 1.3% hits. AID 651821;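 active = inhibition above the plate cutoff, the mean of all test compounds on that plate plus 3 SD, cut at about 35% in these data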;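 note: 0% = DMSO alone and 100% = 100 µM mitoxantrone as full dye displacement; higher means more dye released from RNA so lower well fluorescence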
rCAG binder conf: r(CAG) RNA repeat binding, confirmation; 4,300 compounds, 70% hits; shares compounds with rCAG binder; TO-PRO-1 dye displacement fluorescence; inhibition, % at 3 µM;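 active = inhibition above a per-plate cutoff, the mean inhibition of sample wells plus 3 SD, cut at about 35% in these data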;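 note: loss of TO-PRO-1 fluorescence as compound displaces dye from 1x1 AA loop RNA; 0% = DMSO only wells and 100% = 100 µM mitoxantrone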
DNA CAG counter: counter-screen for rCAG RNA binders: DNA CAG dye complex inhibitors; d(CAG) DNA oligo TO-PRO-1 dye displacement, fluorescence; inhibition, % at 3 µM; 4,300 compounds, 94% hits; shares compounds with rCAG binder;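 active = inhibition above its plate's cutoff, the mean test-well inhibition plus 3 SD, cut at about 4.8% in these data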;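 note: 0% = DNA dye mix with DMSO and 100% = 100 µM mitoxantrone; hits displace the dye from DNA and so lower well fluorescence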
Active calls of the source: *. The list is not random: actives were taken first. Their share in the collection is about 2.9%.

How did Cc1ccc(C(=O)Nc2ccccc2C(=O)O)cc1S(=O)(=O)Nc1ccccc1 do in these assays?
PAFAH1B3 FP inh: -6; EBNA-1 inhibitor: 7; ZTA counter: 0; PAFAH2 FP inh: -17; PAFAH1B2 FP inh: -4; rCAG binder: 67*; rCAG binder conf: 46*; DNA CAG counter: 15*

Results for c1ccc(N=NC2=NN(c3ccccc3)CS2)cc1 ?
rCAG binder: 7

What do the screens show for `C=CCN1c2ccc(Br)cc2C(=O)CS1(=O)=O`?
PAFAH1B3 FP inh: -3; ZTA counter: 6; PAFAH2 FP inh: -9; PAFAH1B2 FP inh: 12; rCAG binder: 66*; rCAG binder conf: 10; DNA CAG counter: 6.3*

Results for N#Cc1ccccc1OCC(=O)OCC(=O)Nc1ccc2c(c1)OCO2 ?
PAFAH1B3 FP inh: 3; ZTA counter: 1; PAFAH2 FP inh: 5; PAFAH1B2 FP inh: 1; rCAG binder: 0

How did COc1ccc(NC(=O)CN(C)C(=O)c2ccc(NS(=O)(=O)c3ccc(C)c([N+](=O)[O-])c3)cc2)cc1 do in these assays?
PAFAH1B3 FP inh: 13; EBNA-1 inhibitor: 6; ZTA counter: 8; PAFAH2 FP inh: -2; PAFAH1B2 FP inh: 6; rCAG binder: 28

What do the screens show for `Cc1c(CCC(=O)O)c(=O)oc2cc3occ(-c4ccc(F)cc4)c3cc12`?
PAFAH1B3 FP inh: 12; EBNA-1 inhibitor: 16; ZTA counter: 7; PAFAH2 FP inh: 1; PAFAH1B2 FP inh: 6; rCAG binder: 47*; rCAG binder conf: 44*; DNA CAG counter: 12*

What do the screens show for `CC(=O)Nc1ccc(S(=O)(=O)Nc2nc3ccccc3nc2N2CCc3ccccc3C2)cc1`?
PAFAH1B3 FP inh: 6; EBNA-1 inhibitor: 11; ZTA counter: -1; PAFAH2 FP inh: 17; PAFAH1B2 FP inh: 6; rCAG binder: 49*; rCAG binder conf: 60*; DNA CAG counter: 25*

What do the screens show for `Cc1ccc(-n2c(=S)sc3c(=O)n(-c4ccccc4F)c(SCC(=O)O)nc32)cc1C`?
PAFAH1B3 FP inh: 1; EBNA-1 inhibitor: -3; ZTA counter: 2; PAFAH2 FP inh: 4; PAFAH1B2 FP inh: 0; rCAG binder: 47*; rCAG binder conf: 46*; DNA CAG counter: 13*

Results for CCC(Sc1nc(-c2cccc(OC)c2)c(C#N)c(=O)[nH]1)C(=O)Nc1nnc(C(C)C)s1 (stereo not drawn) ?
PAFAH1B3 FP inh: -4; EBNA-1 inhibitor: 8; ZTA counter: 29; PAFAH2 FP inh: 0; PAFAH1B2 FP inh: 35*; rCAG binder: 75*; rCAG binder conf: 75*; DNA CAG counter: 38*

Results for CCOc1ccccc1Nc1nnc(SCC(=O)NC(Cc2c[nH]c3ccccc23)C(=O)O)s1 (stereo not drawn) ?
PAFAH1B3 FP inh: 3; EBNA-1 inhibitor: 5; ZTA counter: 3; PAFAH2 FP inh: 4; PAFAH1B2 FP inh: 19; rCAG binder: 39*; rCAG binder conf: 33; DNA CAG counter: 10*

How did CC(C)CNc1cccc2c1S(=O)(=O)N(Cc1ccc(F)cc1)[C@@H](C)[C@H](c1ccccc1)O2 do in these assays?
rCAG binder: 4

Results for COc1ccc(C(=O)OCC(=O)NC2CC2)cc1 ?
rCAG binder: 2

How did C#CCN1CC(N(C)CCOC(=O)CSc2ccccc2)CS1(=O)=O (stereo not drawn) do in these assays?
rCAG binder: -1

How did Cc1ccc(/C=C/C(=O)OCC(=O)NC(=O)NCc2ccccc2)cc1 do in these assays?
PAFAH1B3 FP inh: 0; ZTA counter: 2; PAFAH2 FP inh: -1; PAFAH1B2 FP inh: 2; rCAG binder: 3

Screening data deposited in PubChem BioAssay by The Scripps Research Institute Molecular Screening Center.
